According to PubChem BioAssay (NCI):
Compounds without any hit were thinned out: in the full panel of roughly 83,000, 20% have a hit.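 A percent growth of 40 corresponds to 60% growth inhibition; 0 means no net growth; -100 means all cells died. Active threshold: below 10.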 The source made the active and inactive calls.

Legend:
Test in all cases: NCI-60 one-dose screen, 48 h (100 = growth as untreated, 0 = no growth, -100 = all killed)
Details in all cases: 10 µM unless noted
HCT-15 colon = test system: HCT-15 colon
HT29 colon = test system: HT29 colon
SNB-75 CNS = test system: SNB-75 CNS
SNB-19 CNS = test system: SNB-19 CNS
U251 CNS = test system: U251 CNS
PC-3 prostate = test system: PC-3 prostate
UACC-62 melanoma = test system: UACC-62 melanoma
LOX IMVI melanoma = test system: LOX IMVI melanoma
SK-MEL-28 melanoma = test system: SK-MEL-28 melanoma

Measured: growth

COc1cc(-c2nn(-c3ccc(C)cc3)cc2C(=O)O)ccc1O
inactive: HCT-15 colon 99.4% | HT29 colon 107% | SNB-75 CNS 87.5% | SNB-19 CNS 97.7% | U251 CNS 108% | PC-3 prostate 91% | UACC-62 melanoma 96.1% | LOX IMVI melanoma 86% | SK-MEL-28 melanoma 104%

CC1=C/C(=C(\c2ccc(N(C)C)cc2)c2ccc([N+](C)(C)C)cc2)C=CC1=[N+](C)C
inactive: HCT-15 colon 95.7% | HT29 colon 36.5% | SNB-75 CNS 80.5% | SNB-19 CNS 77% | U251 CNS 25.7% | PC-3 prostate 72.9% | UACC-62 melanoma 97.6% | LOX IMVI melanoma 69.1% | SK-MEL-28 melanoma 72.3%

CC[C@H]1OC(=O)[C@H](C)[C@@H](O[C@H]2C[C@@](C)(OC)[C@@H](O)[C@H](C)O2)[C@H](C)[C@@H](O[C@@H]2O[C@H](C)C[C@H](N(C)C)[C@H]2O)[C@](C)(O)C[C@H](C)CN(C)[C@H](C)[C@@H](O)[C@]1(C)O
inactive: HCT-15 colon 97.1% | HT29 colon 102% | SNB-75 CNS 80.8% | SNB-19 CNS 93.4% | U251 CNS 94.8% | PC-3 prostate 91% | UACC-62 melanoma 98.3% | LOX IMVI melanoma 87% | SK-MEL-28 melanoma 114%

COC[C@H](C)n1c(C2CCOCC2)nc2cnc3cc(-c4c(C)noc4C)c(OC)cc3c21
inactive: HCT-15 colon 34.6% | HT29 colon 23.4% | SNB-75 CNS 31.2% | SNB-19 CNS 64.8% | U251 CNS 54.1% | PC-3 prostate 44.8% | UACC-62 melanoma 31.7% | LOX IMVI melanoma 27% | SK-MEL-28 melanoma 59%

N#CN1CC[C@H](C(=O)Nc2cc3cc(C(N)=O)ccc3cn2)C1
active: HCT-15 colon 3.81% | HT29 colon -31.2% | SNB-75 CNS -28.4% | SNB-19 CNS 7.87% | U251 CNS -2.5% | PC-3 prostate 2.76% | UACC-62 melanoma -34.5% | LOX IMVI melanoma 4.7% | SK-MEL-28 melanoma -9.92%

Oc1ccccc1-c1nnc(CNc2ccc(Cl)cc2)o1
active: UACC-62 melanoma 8.19% | LOX IMVI melanoma 7.71%
inactive: HCT-15 colon 20.7% | HT29 colon 39.7% | SNB-75 CNS 50.3% | SNB-19 CNS 41.9% | U251 CNS 16% | PC-3 prostate 34.5% | SK-MEL-28 melanoma 32.2%

CN1CCN(CCCOc2cccc3nc(Nc4cc(Cl)cc(Cl)c4)ccc23)CC1
inactive: SNB-75 CNS 36.4%
active: HCT-15 colon -73.6% | HT29 colon -80.1% | SNB-19 CNS 7.72% | U251 CNS -1.53% | PC-3 prostate 3.25% | UACC-62 melanoma -57.7% | LOX IMVI melanoma -92.9% | SK-MEL-28 melanoma -51.2%

CC1CCNC(C)C1 (centres undefined)
inactive: HCT-15 colon 108% | HT29 colon 110% | SNB-75 CNS 86.5% | SNB-19 CNS 114% | U251 CNS 108% | PC-3 prostate 90.3% | UACC-62 melanoma 102% | LOX IMVI melanoma 100% | SK-MEL-28 melanoma 115%

CC1=C[C@H]2c3c(c(O)c(O)c4oc5cc(O)ccc5c(=O)c34)[C@H](c3cc(O)c(O)c4oc5cc(O)ccc5c(=O)c34)[C@H]2C(C)(C)C1
inactive: HCT-15 colon 33.4% | HT29 colon 20.2% | SNB-75 CNS 21.3% | SNB-19 CNS 22.1% | U251 CNS 14.8% | PC-3 prostate 29.7% | LOX IMVI melanoma 16.2% | SK-MEL-28 melanoma 46.9%
active: UACC-62 melanoma 5.54%

Nc1n[nH]c2ccc([C@@H]3Nc4ccc5[nH]ncc5c4[C@H]4C5C=CC(C5)[C@@H]34)cc12 (some centres undefined)
active: SNB-75 CNS -9.96% | LOX IMVI melanoma 9.79%
inactive: HCT-15 colon 10.8% | HT29 colon 11.5% | SNB-19 CNS 27% | U251 CNS 18% | PC-3 prostate 13.8% | UACC-62 melanoma 37.5% | SK-MEL-28 melanoma 54.6%

COc1cccc(/C=C2\Oc3cc(OCCN4CCCC4)ccc3C2=O)c1
inactive: HCT-15 colon 67% | HT29 colon 35.2% | SNB-75 CNS 87.3% | SNB-19 CNS 102% | U251 CNS 92.1% | PC-3 prostate 83.6% | UACC-62 melanoma 106% | LOX IMVI melanoma 76.1% | SK-MEL-28 melanoma 102%

CC1=C[C@H]2c3c(c(O)c(O)c4oc5ccccc5c(=O)c34)[C@H](c3cc(O)c(O)c4oc5ccccc5c(=O)c34)[C@H]2C(C)(C)C1
inactive: HCT-15 colon 13.7% | HT29 colon 14.8% | SNB-19 CNS 13.8% | SK-MEL-28 melanoma 18.3%
active: SNB-75 CNS -29.7% | U251 CNS 5.08% | PC-3 prostate 5.67% | UACC-62 melanoma -65.5% | LOX IMVI melanoma -78.9%

O=C1c2cc3c(cc2-c2c1c1ccc(F)cc1c(=O)n2C[C@H](O)[C@@H](O)[C@H](O)CO)OCO3
active: HCT-15 colon 5.37% | HT29 colon -2.72% | SNB-75 CNS -38.4% | SNB-19 CNS 4.38% | U251 CNS -19.1% | PC-3 prostate 7.25% | UACC-62 melanoma -55.5% | LOX IMVI melanoma -30.4% | SK-MEL-28 melanoma -37.6%

CCC(=O)c1ccc(Cl)s1
inactive: HCT-15 colon 105% | HT29 colon 96.9% | SNB-75 CNS 91.4% | SNB-19 CNS 102% | U251 CNS 94.6% | PC-3 prostate 98.4% | UACC-62 melanoma 106% | LOX IMVI melanoma 107% | SK-MEL-28 melanoma 99.6%

Cc1ccc(NC(=O)C2CCC(CN3CCN(C)CC3)CC2)cc1Nc1nccc(-c2cccnc2)n1 (centres undefined)
inactive: HCT-15 colon 95.2% | HT29 colon 100% | SNB-75 CNS 77.6% | SNB-19 CNS 100% | U251 CNS 95% | PC-3 prostate 103% | UACC-62 melanoma 103% | LOX IMVI melanoma 90.8% | SK-MEL-28 melanoma 99.7%

Oc1cccc2ccc(N/N=C/c3cc(CN4CCOCC4)c(O)c4ncccc34)nc12
active: U251 CNS 5.22% | UACC-62 melanoma 2.18% | LOX IMVI melanoma -71.1%
inactive: HCT-15 colon 26.2% | HT29 colon 17.6% | SNB-75 CNS 35.9% | SNB-19 CNS 23.9% | PC-3 prostate 28.5% | SK-MEL-28 melanoma 24%

C[n+]1ccccc1/C=C/c1ccc2cccc(O)c2n1
inactive: HCT-15 colon 106% | HT29 colon 101% | SNB-75 CNS 86.8% | SNB-19 CNS 97% | U251 CNS 100% | PC-3 prostate 94.7% | UACC-62 melanoma 105% | LOX IMVI melanoma 104% | SK-MEL-28 melanoma 95.7%

C=C(C)C1CC(O)C2(C)CCCC3C2C1CC(C)C3(C)CC/C(C)=C/C(O)C1CCC(=O)c2c(OC)cc(OC)cc21 (centres undefined)
inactive: HCT-15 colon 30.7% | HT29 colon 46.6% | SNB-75 CNS 38.3% | SNB-19 CNS 56.5% | U251 CNS 35.9% | PC-3 prostate 20.9% | UACC-62 melanoma 36.5% | LOX IMVI melanoma 22.5% | SK-MEL-28 melanoma 49.6%

Cc1ncc(C(=O)Nc2ccc(CN3CCN(C)CC3)c(C(F)(F)F)c2)cc1C#Cc1cnc2cccnn12
active: HCT-15 colon 4.12% | HT29 colon 0.719% | SNB-75 CNS -71.7% | SNB-19 CNS 7.27% | U251 CNS 7.52% | PC-3 prostate 5.7% | UACC-62 melanoma -16.9% | LOX IMVI melanoma -18.3% | SK-MEL-28 melanoma -14.4%

O=C1c2ccccc2OC=C(c2ccccc2)N1CCCCNc1ccc(S(=O)(=O)Nc2ncccn2)cc1
inactive: HCT-15 colon 96.1% | HT29 colon 100% | SNB-75 CNS 80% | SNB-19 CNS 101% | U251 CNS 91.1% | PC-3 prostate 76.4% | UACC-62 melanoma 86.8% | LOX IMVI melanoma 92.7% | SK-MEL-28 melanoma 108%

Cc1cc(N[C@@H]2CCC[C@H](Nc3ccnc4cc(Cl)ccc34)C2)nc(N2CCCCCC2)n1
active: HCT-15 colon -73.2% | HT29 colon -59.9% | SNB-75 CNS -83.7% | SNB-19 CNS -22.2% | U251 CNS -92.6% | PC-3 prostate -67.7% | UACC-62 melanoma -90.2% | LOX IMVI melanoma -86.3% | SK-MEL-28 melanoma -80.3%

CCCOc1cc2ccccc2cc1C(=O)Nc1nc(NC)c2c(ccc3nccc32)[nH]1
active: HCT-15 colon -50% | HT29 colon -73.1% | SNB-75 CNS -87.1% | SNB-19 CNS -78.8% | U251 CNS -85.5% | PC-3 prostate -51.5% | UACC-62 melanoma -77.3% | LOX IMVI melanoma -81% | SK-MEL-28 melanoma -84.4%

CCCCn1c(-c2ccc(C(=O)O/N=C(\N)c3ccc4c(c3)OCO4)cc2)nc(-c2ccccc2)c1-c1ccccc1
inactive: HCT-15 colon 19.4% | HT29 colon 19.7% | SNB-19 CNS 58.8% | U251 CNS 45% | PC-3 prostate 42.5% | UACC-62 melanoma 67.9% | SK-MEL-28 melanoma 76.9%
active: SNB-75 CNS -15.4% | LOX IMVI melanoma -72.5%

CN(C)c1ccc(N=Nc2ccc(Br)cn2)c(O)c1
inactive: HCT-15 colon 28.3% | HT29 colon 21.9% | SNB-75 CNS 39.1% | SNB-19 CNS 19.6% | U251 CNS 11.4% | PC-3 prostate 33.3% | SK-MEL-28 melanoma 29.9%
active: UACC-62 melanoma -45.3% | LOX IMVI melanoma 6.61%

O=C(CCl)Oc1ccc(-c2ccccc2)c(Br)c1
inactive: HCT-15 colon 110% | HT29 colon 109% | SNB-75 CNS 95.6% | SNB-19 CNS 107% | U251 CNS 102% | PC-3 prostate 97.2% | UACC-62 melanoma 99.6% | LOX IMVI melanoma 97% | SK-MEL-28 melanoma 107%

COc1ccc(C2Nc3c(c(C(C)(C)C)nn3-c3ccccc3)C(=O)CS2)cc1 (centres undefined)
inactive: HCT-15 colon 97.7% | HT29 colon 86.7% | SNB-75 CNS 89.2% | SNB-19 CNS 98.8% | U251 CNS 102% | PC-3 prostate 79.5% | UACC-62 melanoma 80% | LOX IMVI melanoma 94.5% | SK-MEL-28 melanoma 113%
